We go through 40 compounds from PubChem BioAssay (NCATS).

Results filed as inconclusive are left out. Where a call stands in place of a potency, no number is given. Calls of active or inactive are those of the source. Calls follow the shape of the dose curve; as a rule, active = well fitted inhibition curve with a large enough effect; inconclusive = small, poorly fitted or top-dose-only effect; inactive = flat fitted curve, though single readings scatter.

Calcium and integrin-binding protein 1 (Homo sapiens), sequence (Q99828 whole entry, looked up): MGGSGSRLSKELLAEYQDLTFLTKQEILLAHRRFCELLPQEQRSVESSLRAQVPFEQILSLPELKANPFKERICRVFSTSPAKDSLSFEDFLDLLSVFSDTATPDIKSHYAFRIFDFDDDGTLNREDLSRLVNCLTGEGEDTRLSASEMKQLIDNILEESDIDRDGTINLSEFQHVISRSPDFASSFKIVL

This assay concerns the target Calcium and integrin-binding protein 1 (Homo sapiens) (UniProt Q99828). Nature of the assay: Primary qHTS for Identification of Calcium Integrin Binding Protein 1 (CIB1) Competitor (AID 1508620).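 Also: GST tagged CIB1 binding a fluorescein labelled alphaIIb integrin peptide tracer; top concentration of the series differs between compounds.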 The following applies: CIB1-GST / FITC-alphaIIb peptide fluorescence polarization; series mostly up to 114 µM. The essentials: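 CIB1-GST (1 uM final) and compound incubated 15 min at room temperature before adding FITC-alphaIIb peptide tracer (100 nM final). Competition for binding read by fluorescence polarization (ex 480, em 540) after another 15 min at room temperature.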
On the technique in general: qHTS replaces the single test concentration by a dilution series.
With `Cc1cc(C)nc(NC(=S)N2CCN(c3cnccn3)CC2)c1`, the Potency entry is “inactive”.

Consider `Cc1cc(NS(=O)(=O)c2ccc(N(C)C(=O)Cc3ccc(Cl)c(Cl)c3)cc2)no1`, for which the Potency result is “inactive”.

As to `COc1cccc(C2c3c(ncn(-c4cccc(OC)c4)c3=N)Oc3ccc4ccccc4c32)c1` (stereo not given), the Potency entry is “inactive”.

`COc1cc(OC)c(C(CC(=O)N2CC(C)CC(C)C2)c2ccc3c(c2)OCO3)c(OCC#N)c1` (stereo not given): the Potency result is “inactive”.

With `COc1ccc(Cn2ncc3c4sc(C)cc4n(C)c3c2=O)cc1`, the Potency result was “inactive”.

On to `Oc1ccc(-c2ccccc2F)c2cccnc12`, for which the Potency result was “inactive”.

Regarding `O=C(/C=C/c1ccc(C(F)(F)F)cc1)Nc1cccc([S+](=O)([O-])Nc2ccccc2F)c1`, the Potency entry was “inactive”.

For `CC(=O)Nc1sc2c(c1-c1ccc(C#N)cc1)CCNC2`, the Potency entry is “inactive”.

As to `O=C1Nc2ccccc2/C1=C/c1cccc(C(=O)O)c1`, the Potency result was “inactive”.

As to `CC1=C(C(=O)Nc2nnc(-c3ccccc3)s2)C(c2nn(C)cc2Cl)N=C(Nc2nc3ccccc3o2)N1` (stereo not given), the Potency entry was “inactive”.

Consider `O=Cc1ccc(N2CCN(S(=O)(=O)c3ccc4c(c3)CC(=O)N4)CC2)cc1`, for which the Potency result is “inactive”.

`COc1ccc(C2Nc3ccccc3C(=O)N2Cc2ccccn2)cc1COc1c(C)cccc1C` (stereo not given): the Potency result was “inactive”.

As for `Cc1ccc2nc3sc(C(=O)Nc4ccc(F)cc4)cc3cc2c1`, the Potency result is “inactive”.

As to `N#Cc1ccc(N2CCN(S(=O)(=O)c3ccc4c(c3)CC(=O)N4)CC2)cc1`, the Potency entry was “inactive”.

Consider `O=C(CNC(=O)c1ccc(C(F)(F)F)cc1)OC(C(=O)Nc1cc(C(F)(F)F)ccc1Cl)c1ccccc1` (stereo not given), for which the Potency entry was “inactive”.

On to `CCOc1cc(CCNC(=O)c2cc3sccc3n2Cc2ccccc2)cc(F)c1OCC`, for which the Potency entry was “inactive”.

`C[C@H]1CN(S(=O)(=O)c2c(F)cccc2F)CCN1S(=O)(=O)c1ccc2c(c1)OCCO2`: the Potency entry is “inactive”.

`Nc1ncnc2c1ncn2[C@@H]1O[C@H](CN[S+](=O)([O-])NC(=O)c2cccc(-c3noc(-c4ccccc4F)n3)c2)[C@@H](O)[C@H]1O`: the Potency result is “inactive”.

With `NC(=O)C1CCN(c2ncnc(-c3ccc4c(c3)OCCCO4)n2)CC1`, the Potency entry was “inactive”.

For `Cc1c(C(=O)OC[C@H]2CCCO2)[nH]c2c1C(=O)CC(c1ccco1)C2` (stereo not given in full), the Potency result was “inactive”.

Take `COc1ccc2c(=O)n3nc(Nc4ccc5c(c4)CCC5)sc3nc2c1`: the Potency result is “inactive”.

As for `O=C1Nc2ccccc2/C1=C\c1ccc([N+](=O)[O-])cc1`, the Potency result is “inactive”.

For the compound `CC(=O)Nc1cccc(S(=O)(=O)Nc2ccc(C)c(C)c2)c1`, the Potency result was “inactive”.

Take `CN(CC(=O)O)c1ncnc2ccc(-c3ccc4c(c3)OCO4)cc12`: the Potency entry was “inactive”.

For the compound `NC(=O)c1cccc(-c2noc(-c3ccccc3C(F)(F)F)n2)c1`, the Potency entry is “inactive”.

In the case of `Fc1cc(-c2nc(Nc3ccc(F)c(F)c3)c3ccccc3n2)ccn1`, the Potency entry was “inactive”.

`COc1ccc(C2Nc3ccccc3C(=O)N2Cc2ccc(C(F)(F)F)o2)cc1COc1c(C)cccc1C` (stereo not given): the Potency entry is “inactive”.

For the compound `COc1ccc(C2Nc3cccc(OC)c3C(=O)N2Cc2ccco2)cc1COc1c(C)cc(NC(C)=O)cc1C` (stereo not given), the Potency entry was “inactive”.

Turning to `O=C(CNC(=O)C1CCCC1)OC(C(=O)Nc1cc(C(F)(F)F)ccc1Cl)c1ccccc1` (stereo not given), the Potency result is “inactive”.

Regarding `Cc1cc(-c2nnc3n2CCCC3)c(C)n1-c1ccccc1`, the Potency entry was “inactive”.

On to `COc1ccc(CN(Cc2ccccc2)C(=O)c2ccccc2N)cc1COc1ccc(NC(C)=O)cc1`, for which the Potency result was “inactive”.

As to `CC(=O)c1ccc(N2CCN(S(=O)(=O)c3ccc(N4CCCC4=O)cc3)CC2)cc1`, the Potency result was “inactive”.

As for `O=S(=O)(c1ccccc1)N1CCN(c2nc(-c3ccc(Br)cc3)cs2)CC1`, the Potency result was “inactive”.

Take `O=C(c1ccccc1O)N(Cc1cccs1)Cc1cccs1`: the Potency entry was “inactive”.

Take `CC1(C)CCC(C)(C)c2cc([S+](=O)([O-])N3CCN([S+](=O)([O-])c4c(F)cccc4F)CC3)ccc21`: the Potency result was “inactive”.

Consider `Cc1ccc2nc3sc(C(=O)N4CCOCC4)cc3cc2c1`, for which the Potency entry was “inactive”.

Take `Cc1ccc(C)c(OC2=NS(=O)(=O)c3ccccc32)c1`: the Potency result was “inactive”.

Take `COc1cc(F)c(S(=O)(=O)N2CCN(S(=O)(=O)c3ccc(N)cc3)CC2)c(F)c1`: the Potency entry was “inactive”.

`CC(=O)Nc1sc2c(c1-c1cnn(C(C)=O)c1)CCNC2`: the Potency entry is “inactive”.

`COc1cc(Nc2nc(-c3ccncc3)nc3ccccc23)ccc1F`: the Potency entry was “inactive”.
